# The source made the active and inactive calls.
# Columns and labels:
# [1] = binders of probe aFSTL3 on microarray, primary screen, stem cell growth factor project, biochemical, small-molecule microarray, fluorescence 635/667 (AID 1064); conditions: higher = more signal;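 also: measures binding of the biotinylated anti-FSTL3 antibody to printed compounds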
# [2] = binders from COS7 lysate, DM2A8 probe, primary screen, torsin A project, cell lysate, small-molecule microarray, fluorescence 635/667 (AID 1065); conditions: higher = more signal, COS7 lysate expressing mutant human TOR1A
# [3] = binders of probe aFGF2 on microarray, primary screen, stem cell growth factor project, biochemical, small-molecule microarray, fluorescence 635/667 (AID 1067); conditions: higher = more signal;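 also: measures binding of biotinylated aFGF2 protein to printed compounds on slides; z-score merges feature fluorescence and signal-to-noise across triplicate slides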
# [4] = binders of probe aFGF10 on microarray, primary screen, stem cell growth factor project, biochemical, small-molecule microarray, fluorescence 635/667 (AID 1071); conditions: higher = more signal;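 also: score merges 667 nm spot intensity and signal to noise from triplicate slides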
# [5] = target: Neurogenic locus notch homolog protein 2 (Homo sapiens) (UniProt Q04721); experiment: Notch2 binders on small-molecule microarrays, primary screen, biochemical, small-molecule microarray, 635 nm fluorescence, stem cell growth factors (AID 1073); conditions: Notch2 binding, higher = more signal
# [6] = target: Pro-neuregulin-1, membrane-bound isoform (Homo sapiens) (UniProt Q02297); experiment: NRG1 binders on small-molecule microarrays, primary screen, psychiatric disease protein project, biochemical, small-molecule microarray, fluorescence 635/667 (AID 1075); conditions: NRG1 binding, 635 nm fluorescence, higher = more signal;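 also: score combines 667 nm spot fluorescence with signal to noise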
# [7] = system: Neuregulin-1 EGF-like domain; experiment: binders of neuregulin-1 EGF-like domain, primary screen, biochemical, small-molecule microarray, 635 nm fluorescence (AID 1081); conditions: small-molecule microarray binding, higher = more signal;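 also: binding of the protein to compounds printed on small-molecule microarray slides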
# [8] = FRG1 promoter luciferase signal modulators, primary screen, FRG1 inhibition for FSHD, cell-based, C2C12 myotubes, firefly/Renilla luciferase, luminescence (AID 1084); conditions: higher = more signal, called active from +8 up or from −8 down
# [9] = binders of probe aFST on microarray, primary screen, stem cell growth factor project, biochemical, small-molecule microarray, fluorescence 635/667 (AID 1086); conditions: higher = more signal;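 also: score merges 667 nm fluorescence with signal-to-noise of each printed compound spot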
# [10] = binders of probe aHhip on microarray, primary screen, stem cell growth factor project, biochemical, small-molecule microarray, fluorescence 635/667 (AID 1087); conditions: higher = more signal;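 also: score merges spot fluorescence at 667nm with spot signal to noise ratio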
# Neurogenic locus notch homolog protein 2 (Homo sapiens), sequence (Q04721 whole entry, looked up, canonical isoform): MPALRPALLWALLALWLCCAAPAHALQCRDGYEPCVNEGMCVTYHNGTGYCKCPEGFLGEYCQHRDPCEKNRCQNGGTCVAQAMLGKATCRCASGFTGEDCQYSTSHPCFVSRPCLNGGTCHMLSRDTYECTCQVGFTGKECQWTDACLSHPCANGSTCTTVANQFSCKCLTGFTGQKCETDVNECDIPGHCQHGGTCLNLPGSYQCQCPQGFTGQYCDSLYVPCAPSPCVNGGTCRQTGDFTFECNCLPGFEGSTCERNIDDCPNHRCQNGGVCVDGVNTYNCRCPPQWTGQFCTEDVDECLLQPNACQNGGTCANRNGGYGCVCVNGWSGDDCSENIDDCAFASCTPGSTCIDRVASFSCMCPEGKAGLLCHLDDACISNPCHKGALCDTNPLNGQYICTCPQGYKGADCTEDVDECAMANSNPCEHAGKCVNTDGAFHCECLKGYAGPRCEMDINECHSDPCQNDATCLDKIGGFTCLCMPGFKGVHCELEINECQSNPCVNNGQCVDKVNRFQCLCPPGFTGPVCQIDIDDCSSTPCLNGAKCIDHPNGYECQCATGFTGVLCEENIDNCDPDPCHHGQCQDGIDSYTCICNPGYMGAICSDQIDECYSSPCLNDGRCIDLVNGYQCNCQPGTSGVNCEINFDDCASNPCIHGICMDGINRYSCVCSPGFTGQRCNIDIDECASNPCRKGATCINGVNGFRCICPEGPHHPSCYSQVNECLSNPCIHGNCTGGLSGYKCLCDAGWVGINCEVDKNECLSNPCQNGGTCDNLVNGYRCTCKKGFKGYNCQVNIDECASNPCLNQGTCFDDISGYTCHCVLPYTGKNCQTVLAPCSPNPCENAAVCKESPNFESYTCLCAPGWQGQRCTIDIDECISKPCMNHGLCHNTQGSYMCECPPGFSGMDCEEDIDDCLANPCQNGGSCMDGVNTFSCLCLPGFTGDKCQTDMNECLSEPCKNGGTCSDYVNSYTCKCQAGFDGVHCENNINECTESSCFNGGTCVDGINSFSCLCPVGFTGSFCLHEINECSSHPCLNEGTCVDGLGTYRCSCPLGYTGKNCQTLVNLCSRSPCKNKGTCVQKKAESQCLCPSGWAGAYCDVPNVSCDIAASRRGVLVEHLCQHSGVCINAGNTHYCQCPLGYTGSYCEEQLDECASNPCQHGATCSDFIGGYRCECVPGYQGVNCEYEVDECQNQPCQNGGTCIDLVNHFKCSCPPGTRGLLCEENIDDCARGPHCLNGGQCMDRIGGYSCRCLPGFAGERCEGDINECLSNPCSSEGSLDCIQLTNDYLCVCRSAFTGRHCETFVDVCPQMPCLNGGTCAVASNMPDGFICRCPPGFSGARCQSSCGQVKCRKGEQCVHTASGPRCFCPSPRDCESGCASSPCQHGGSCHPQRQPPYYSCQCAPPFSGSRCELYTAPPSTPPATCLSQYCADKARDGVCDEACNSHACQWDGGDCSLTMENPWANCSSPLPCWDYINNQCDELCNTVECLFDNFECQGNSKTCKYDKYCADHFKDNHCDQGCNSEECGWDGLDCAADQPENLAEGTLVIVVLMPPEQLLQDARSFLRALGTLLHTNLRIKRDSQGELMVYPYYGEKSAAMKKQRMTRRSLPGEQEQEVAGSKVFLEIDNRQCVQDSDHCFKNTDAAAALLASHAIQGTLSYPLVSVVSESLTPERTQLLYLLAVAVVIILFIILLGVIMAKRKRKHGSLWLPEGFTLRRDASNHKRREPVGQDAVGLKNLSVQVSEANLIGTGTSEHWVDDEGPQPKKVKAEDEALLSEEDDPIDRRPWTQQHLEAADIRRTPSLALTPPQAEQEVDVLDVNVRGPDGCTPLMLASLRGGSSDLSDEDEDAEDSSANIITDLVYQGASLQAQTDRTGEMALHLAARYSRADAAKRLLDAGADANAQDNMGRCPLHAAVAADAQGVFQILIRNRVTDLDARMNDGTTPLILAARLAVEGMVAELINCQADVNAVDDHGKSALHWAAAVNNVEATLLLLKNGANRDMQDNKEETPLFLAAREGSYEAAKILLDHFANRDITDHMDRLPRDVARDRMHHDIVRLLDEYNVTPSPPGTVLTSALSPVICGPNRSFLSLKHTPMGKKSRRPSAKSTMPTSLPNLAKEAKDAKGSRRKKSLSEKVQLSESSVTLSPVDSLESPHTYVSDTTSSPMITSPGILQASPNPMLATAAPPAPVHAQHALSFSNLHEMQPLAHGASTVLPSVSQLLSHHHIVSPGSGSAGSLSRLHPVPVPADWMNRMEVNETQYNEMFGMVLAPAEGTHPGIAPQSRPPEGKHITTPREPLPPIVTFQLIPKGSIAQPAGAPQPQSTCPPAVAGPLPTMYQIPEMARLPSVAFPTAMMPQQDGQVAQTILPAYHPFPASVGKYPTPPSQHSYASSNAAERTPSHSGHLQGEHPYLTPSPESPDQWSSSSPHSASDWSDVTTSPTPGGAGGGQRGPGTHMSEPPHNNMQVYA
# Pro-neuregulin-1, membrane-bound isoform (Homo sapiens), sequence (Q02297 whole entry, looked up, the tested form may be a part, canonical isoform): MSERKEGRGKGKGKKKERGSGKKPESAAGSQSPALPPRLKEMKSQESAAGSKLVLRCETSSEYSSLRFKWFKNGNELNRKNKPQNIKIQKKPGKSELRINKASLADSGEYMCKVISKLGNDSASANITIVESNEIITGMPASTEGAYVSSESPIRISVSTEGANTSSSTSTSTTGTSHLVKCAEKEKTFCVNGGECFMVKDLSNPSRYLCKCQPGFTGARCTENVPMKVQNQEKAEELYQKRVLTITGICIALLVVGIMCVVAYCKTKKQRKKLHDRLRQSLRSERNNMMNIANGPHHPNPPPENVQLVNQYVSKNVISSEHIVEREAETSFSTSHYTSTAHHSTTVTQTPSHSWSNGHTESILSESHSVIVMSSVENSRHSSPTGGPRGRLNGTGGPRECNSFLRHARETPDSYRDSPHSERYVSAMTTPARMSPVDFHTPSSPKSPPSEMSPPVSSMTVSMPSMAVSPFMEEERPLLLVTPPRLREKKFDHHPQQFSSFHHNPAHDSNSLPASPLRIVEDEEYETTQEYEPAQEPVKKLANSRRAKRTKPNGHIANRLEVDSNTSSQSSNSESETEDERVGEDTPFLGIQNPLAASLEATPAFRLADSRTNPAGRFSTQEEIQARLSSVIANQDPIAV
Structure (SMILES),composite z-score [1],composite z-score [2],composite z-score [3],composite z-score [4],composite z-score [5],composite z-score [6],composite z-score [7],z-score [8],composite z-score [9],composite z-score [10]
COCCOC(=O)N1C(=O)[C@@]2(c3ccccc31)[C@H](c1ccc(O)cc1)N1[C@H](c3ccccc3)[C@H](c3ccccc3)OC(=O)[C@H]1[C@@H]2C(=O)N1CCCCCCC1,3.84,1.88,0.949,0.802,1.07,2.5,1.29,-3.25 (inactive),3.5,3.27
COc1ccc([Si](C)(C)[C@H]2[C@H](CC(=O)N3CCC[C@H]3CO)O[C@@]3(C(=O)N(Cc4ccc(N5CCCCC5=O)cc4)c4ccccc43)[C@@H]2C)cc1,-0.35,0.227,-0.0494,0.671,0.565,1.33,1.12,-4.24 (inactive),0.536,0.0373
C[N+](C)(C)CCCC[C@@H]1NC(=O)[C@@H]2C[C@H](C(=O)NCc3ccc(F)cc3)[C@H](c3ccc(O)cc3)N2C1=O,0.315,-0.4,-0.148,-0.447,-1.3,1.3,1.38,0.337 (inactive),-0.936,-0.201
COc1ccc(C(=O)Nc2ccc(CN3C(=O)[C@@]4(O[C@@H](CCn5cc(CCO)nn5)[C@H]([Si](C)(C)c5ccc(OC)cc5)[C@H]4C)c4ccccc43)cc2)cc1,-0.249,0.269,-0.0613,0.462,0.534,0.587,1.16,-3.59 (inactive),0.859,-0.137
CCC(CC)C(O)C1C=CC2C(=O)N(c3ccccc3)C(=O)C2N1Nc1ccccc1F (stereo not given),-0.226,1.01,-0.0222,0.715,1.48,1.29,1.38,-0.556 (inactive),1,0.0373
COC(=O)C(CC#Cc1ccc2c(c1)[C@]1(C(=O)N2)[C@H](C(=O)N2CCc3cc(OC)c(OC)cc3C2)[C@H]2C(=O)O[C@H](c3ccccc3)[C@H](c3ccccc3)N2[C@@H]1c1ccccc1OCCO)C(=O)OC,-0.385,1.03,-0.0037,0.738,1.15,1.67,1.25,1.31 (inactive),0.529,-0.0346
O=C1C[C@@](C(=O)NCc2ccccc2)(c2ccc([N+](=O)[O-])cc2)[C@@H](c2ccc(CO)cc2)N1C1CCCCC1,-0.709,0.858,-0.101,0.104,0.324,1.4,1.31,-1.47 (inactive),0.117,-0.158
COC(=O)[C@@]1(Cc2ccc(OC)cc2)[C@H]2c3cc(C(=O)N4CCCC4)n(Cc4ccc(Cl)c(C(F)(F)F)c4)c3C[C@H]2CN1C(=O)c1ccccc1,0.608,0.673,0.243,0.437,1.64,2,0.605,-2.87 (inactive),1.53,0.132
COC(=O)C(CC#Cc1ccc2c(c1)[C@]1(C(=O)N2)[C@H](C(=O)NC[C@H](O)c2ccccc2)[C@H]2C(=O)O[C@H](c3ccccc3)[C@H](c3ccccc3)N2[C@@H]1c1ccccc1OCCO)C(=O)OC,-0.266,0.423,-0.0996,0.558,1.08,1.27,1.3,0.0111 (inactive),0.254,0.0749
CC(C)NC(=O)[C@@H]1c2ccccc2C(=O)N(Cc2ccc(OC(F)(F)F)cc2)[C@H]1c1ccc(CO)cc1,0.33,-0.0722,0.242,0.625,1.05,0.765,1,-1.05 (inactive),1.35,2.21
COc1cc(C(O)C2C=CC3C(=O)N(c4ccccc4)C(=O)C3N2Nc2ccccc2)cc(OC)c1OC (stereo not given),0.251,0.36,0.218,1.14,1.68,1.92,1.17,1.07 (inactive),1.48,0.189
C=CC[C@@]1(C(=O)OC)N=C(c2ccc(OCCCO)cc2)O[C@@H]1c1ccccc1N=[N+]=[N-],0.172,-0.0701,0.0555,0.256,1.47,1.49,1.44,1.54 (inactive),0.587,0.154
COC(=O)c1cccc([C@H]2OC(=CC(=O)OC(C)C)C[C@@H](c3cccc(C(=O)OC)c3)O2)c1,-0.3,2.67,0.357,1.14,1.08,1.4,1.12,0.946 (inactive),0.902,-0.289
